RecA splice inh = blocks M. tuberculosis RecA intein splicing | P9WHJ3 | cell-free RecA intein splicing, fluorescence | inhibition, % (no concentration beside the values) | actives 0.75% (n = 290,000) | AID 2221; in the data active = inhibition above about 30%;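 note: 0% = vehicle wells and 100% = reference inhibitor control wells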
UGM FP inh = Mtb UDP-galactopyranose mutase inhibition | inhibition, % at 10 µM | AID 504406 | purified UGM, fluorescence polarization probe displacement | actives 0.06% (n = 320,000) | P9WIQ1; in the data active = inhibition above about 10%, passing the limit was not always enough
Target sequence (P9WIQ1 whole entry, looked up): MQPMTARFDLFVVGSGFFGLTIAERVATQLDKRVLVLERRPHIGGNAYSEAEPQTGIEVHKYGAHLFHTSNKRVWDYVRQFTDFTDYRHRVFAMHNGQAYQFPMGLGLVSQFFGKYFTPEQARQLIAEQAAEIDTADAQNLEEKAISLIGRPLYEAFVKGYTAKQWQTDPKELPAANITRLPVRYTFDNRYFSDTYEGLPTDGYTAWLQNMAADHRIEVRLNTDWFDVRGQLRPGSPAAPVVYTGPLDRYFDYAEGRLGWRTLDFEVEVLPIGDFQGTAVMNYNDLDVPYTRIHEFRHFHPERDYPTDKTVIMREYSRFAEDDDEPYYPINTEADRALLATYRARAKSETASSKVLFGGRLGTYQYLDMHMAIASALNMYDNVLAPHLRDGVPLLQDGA
Rv3671c inh = inhibits the M. tuberculosis serine protease Rv3671c. P9WHR9. inhibition, % at 5.96 µM. actives 0.048% (n = 320,000); in the data active = inhibition above about 38%;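 note: extracellular domain of Rv3671c used as enzyme; 0% = enzyme with DMSO and 100% = no enzyme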
FadD28 binding = inhibitors of Mycobacterium tuberculosis FadD28 bisubstrate binding; inhibition, % at 12.5 µM; FadD28 bisubstrate probe binding, fluorescence polarization; actives 0.22% (n = 360,000); in the data active = inhibition above about 8.5%, passing the limit was not always enough
Y pestis TopoI = inhibitors of Yersinia pestis topoisomerase I. Y. pestis Topo-I cleavage product accumulation, plate reader. activity, % at 10 µM. actives 0.064% (n = 360,000); in the data active = activity above about 50%, passing the limit was not always enough
BioA inh = inhibitors of Mycobacterium tuberculosis BioA enzyme | inhibition, % at 9.99 µM | actives 0.096% (n = 360,000) | purified M. tuberculosis BioA enzyme, plate reader; in the data active = inhibition above about 40%
GFP chromophore = counter-screen: blocks GFP chromophore formation. cell-free GFP chromophore formation, fluorescence. EC50, µM. actives 83% (n = 2,100). shares compounds with RecA splice inh; call rule not given here
* marks the source's active call; other numbers are inactive results; i = inactive; ? = inconclusive; / = no result shown. Most compounds without a hit are left out; they make up all but 0.82% or so of the library.

SMILES | RecA splice inh | UGM FP inh | Rv3671c inh | FadD28 binding | Y pestis TopoI | BioA inh | GFP chromophore
Cc1ccc(Sc2ncnc3onc(C)c23)cc1 | 41* | 6 | 5 | -5 | 11 | -1 | >38
Cc1cc(-c2ccccc2C(=O)O)on1 | 1 | 3 | -5 | -2 | -1 | 0 | /
C/C(=N\Nc1cc(C)nc(-c2ccccc2O)n1)c1ccccc1 | 8 | -2 | -13 | -4 | -7 | / | /
COc1ccc(C(=O)N/N=C\c2coc3ccc(Cl)cc3c2=O)cc1 | 37* | -3 | -12 | -3 | 10 | -1 | 38*
O=C(O)/C=C/C(=O)Nc1ccc(C2(c3ccc(NC(=O)/C=C/C(=O)O)cc3)c3ccccc3-c3ccccc32)cc1 | 71* | -4 | 17 | -6 | -3 | 6 | 27*
O=C(NC(=S)Nn1cnnc1)c1ccc(F)cc1Cl | -1 | 0 | -7 | -3 | -4 | -1 | /
O=c1[nH]c2ccc(Cl)cc2c(-c2ccccc2)c1SC(=S)N1CCOCC1 | 4 | -1 | 0 | -6 | 1 | / | /
Cc1noc(C)c1S(=O)(=O)Nc1ccc2c(c1)C(=O)N([C@H](C)CO)C[C@@H](C)[C@H](CN(C)S(=O)(=O)c1ccccc1)OCCCC[C@@H](C)O2 | / | / | / | / | / | 1 | /
CCCC(=O)Nc1ccc2c(c1)OC[C@@H](C)N(C(=O)c1cnccn1)C[C@H](C)[C@@H](OC)CN(C)C2=O | / | / | / | / | / | -1 | /
Cc1ccccc1S(=O)(=O)N1C[C@@H](O)COC[C@@H]2O[C@H](CC(=O)N3CCOCC3)CC[C@H]21 | / | / | / | / | / | -1 | /
CC(=O)Oc1ccc2c(=O)oc(-c3ccccc3C)nc2c1 | 33* | -1 | 0 | -4 | -2 | 1 | >38
Cn1ncnc2c(=O)n(C)c(=O)nc1-2 | 97* | 0 | -188 | ? | 6 | 0 | 0.09*
COc1cccc(NC(=O)CSc2c3c(nc4ccccc24)CCCC3)c1 | 70* | 1 | -13 | -6 | 19 | / | 24*
CCC(CNc1cc(OC)cc2cccnc12)NC1CCCCC1 (centres undefined) | 67* | 5 | 21 | -1 | -1 | / | 25*
COc1cccc(C(c2c(C)[nH]n(-c3ccccc3)c2=O)c2c(C)[nH]n(-c3ccccc3)c2=O)c1OC | 94* | 0 | -169 | -1 | -2 | 0 | 1.8*
O=C(c1ccc2nc(Cc3cccc(Cl)c3)oc2c1)N1CCC(O)CC1 | 42* | 0 | 4 | ? | 7 | 1 | >38
COc1cc(NCCCCC(C)N)c2nccc(C)c2c1 (centres undefined) | / | / | / | -3 | -5 | 3 | /
Cc1ccc(S(=O)(=O)/N=C2\C=C(Nc3cccc(C(=O)O)c3)C(=O)c3ccccc32)cc1 | 95* | 0 | -187 | 3 | -8 | 6 | 0.51*
COc1ccc(-c2cc(C(F)(F)F)nc(S(=O)(=O)CCCC(=O)Nc3cccc(O)c3)n2)cc1OC | 62* | / | / | -8 | 1 | 6 | 19*
O=C(NCC[C@H]1CC[C@@H](NC(=O)C2CCOCC2)[C@H](CO)O1)c1ccc(F)cc1 | / | / | / | / | / | -4 | /
Cc1cc(C)cc(CC(Cc2nc3ccccc3[nH]2)c2nc3ccccc3[nH]2)c1 (centres undefined) | 36* | 2 | -24 | -12 | 16 | / | >38
Cc1[nH]c2ccccc2c1CC#N | -1 | 0 | 10 | -1 | 0 | 1 | /
CN(C)c1ccc2nsnc2c1[N+](=O)[O-] | 32* | 0 | 3 | -3 | -2 | -1 | >38
COC(=O)c1cn(CC(=O)N2CCN(c3ccccc3)CC2)nn1 | / | / | / | / | / | 9 | /
O=C1c2[nH]nc(-c3ccccc3O)c2C(c2ccc(F)cc2)N1Cc1ccco1 (centres undefined) | 20 | -1 | -15 | -15 | -1 | -2 | /
SMILES | RecA splice inh | UGM FP inh | Rv3671c inh | FadD28 binding | Y pestis TopoI | BioA inh | GFP chromophore
Cc1nn(Cc2ccccc2)c2c1C(c1cccc(Cl)c1)C(C#N)=C(N)O2 (centres undefined) | 73* | -1 | 11 | 1 | -1 | 0 | 32*
COc1ccc(CNC(=O)C(c2ccncc2)N(C(=O)Cc2cccs2)c2ccccc2)cc1 (centres undefined) | / | / | / | -1 | 0 | / | /
Cc1cccc(N2C(N)=C(C#N)C(C#N)(C#N)C2c2ccccc2)c1 (centres undefined) | 22 | 2 | 8 | 2 | 5 | 2 | /
O=c1c(Cl)c(Cl)cnn1Cc1ccccc1Cl | 38* | 0 | -2 | / | / | / | 20*
COc1cc(/C=C(\C#N)c2nc3ccccc3s2)cc([N+](=O)[O-])c1O | / | / | / | 0 | 7 | / | /
O=c1cc(-c2cccc([N+](=O)[O-])c2)[nH][nH]1 | 96* | 2 | -77 | -1 | 10 | 0 | 11*
CCC(CC)C1C(C#N)=C(N)Oc2n[nH]c(C)c21 (centres undefined) | -7 | -2 | 1 | -6 | -1 | 2 | /
CC1=NN(c2ccc(Cl)c(C(=O)O)c2)C(=O)C1 | 95* | 3 | -210 | 0 | 0 | / | 5.6*
Cc1ccc(C2=NN(C(=O)CCl)C(c3ccco3)C2)o1 (centres undefined) | 63* | / | / | / | -1 | / | 40*
CCCC(=O)OCCNc1cc(Sc2nc3ccccc3[nH]2)c2nonc2c1[N+](=O)[O-] | 96* | -1 | 1 | 1 | 1 | 1 | 0.96*
O=C(Nc1ccccc1N(C(=O)c1ccco1)S(=O)(=O)c1cccs1)c1ccco1 | 10 | 1 | 4 | -3 | -3 | 1 | 5.8*
CCCCCCCN(C(=O)CCl)c1cccc(C)c1 | -2 | 2 | -2 | -1 | 9 | 1 | /
Cc1noc(C)c1NC(=O)N(C)C[C@@H]1Oc2ccc(NC(=O)Nc3cccc4ccccc34)cc2C(=O)N([C@@H](C)CO)C[C@H]1C | / | / | / | / | / | -1 | /
COc1ccccc1N1CCN(CC(=O)c2c(C)[nH]c3cc(C)ccc23)CC1 | 9 | -1 | -7 | -4 | 1 | 0 | >38
c1ccc(CNc2nc(NCc3ccccc3)c3ccccc3n2)cc1 | 60* | 0 | 4 | -3 | -17 | 0 | 23*
Cc1ccc(S(=O)(=O)Nc2c(O)ccc3ccccc23)cc1 | 76* | 3 | -12 | -1 | -13 | 1 | 3.1*
CC(=O)N1CCC2(CC1)C(C#N)=C(N)Oc1n[nH]c(CSc3ccc(C)cc3)c12 | 74* | 3 | -9 | -1 | 2 | 1 | 23*
O=C(CCl)N(CCc1ccccc1)CCc1ccccc1 | 74* | 5 | 6 | -2 | 14 | -3 | 20*
O=C(c1ccccc1)c1coc2c1C(=O)c1ccccc1C2=O | 17 | -1 | -22 | -1 | -6 | / | /
C[C@@H]1CN([C@H](C)CO)C(=O)c2cccc(NS(=O)(=O)c3ccccc3)c2O[C@@H]1CN(C)C(=O)Nc1ccc(F)cc1 | / | / | / | / | / | 0 | /
Cc1ccc(Sc2ccc(NC(=O)CCl)cc2)c(C)c1 | 90* | 1 | -11 | / | / | / | 8.1*
